Measured values: PubChem BioAssay (NCATS)
Inconclusive results are not listed. Active and inactive are the calls of the source. Unless noted, the call rests on the fitted dose curve; in most records, active means well fitted curve in the direction sought with a large enough effect; inconclusive means small, poorly fitted or top-dose-only effect, or another doubt; inactive means no such curve, though single readings can be large; an effect the other way counts as inactive or inconclusive.

Legend:
[1] = target: Mitogen-activated protein kinase 10 (Mus musculus) (UniProt Q61831); experiment: JNK3 AlphaScreen Assay (AID 530; active means well fitted curve in either direction with a large enough effect, not every such curve was filed as active;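 further: kinase came from lysate of stimulated human HepG2 cells; signal reports phosphorylation of biotinylated GST-cJun 1-79 at Ser73 with 10 µM ATP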)
Summary of the method: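 qHTS format: compounds tested as titrations against IL-1beta/TNF-alpha-activated HepG2 lysate JNK3 with biotin-GST-cJun substrate and 10 uM ATP at room temperature. Loss of anti-phospho-cJun AlphaScreen signal indicates inhibition.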

[2] = target: 3',5'-cyclic-AMP phosphodiesterase 4B (Homo sapiens) (UniProt Q07343); experiment: qHTS Assay for Inhibitors of PDE-IV (AID 607; active means well fitted activation curve with a large enough effect in the main read-out, with a control signal flat, not every such curve was filed as active)
Chain of 3',5'-cyclic-AMP phosphodiesterase 4B (Homo sapiens) (Q07343 whole entry, looked up): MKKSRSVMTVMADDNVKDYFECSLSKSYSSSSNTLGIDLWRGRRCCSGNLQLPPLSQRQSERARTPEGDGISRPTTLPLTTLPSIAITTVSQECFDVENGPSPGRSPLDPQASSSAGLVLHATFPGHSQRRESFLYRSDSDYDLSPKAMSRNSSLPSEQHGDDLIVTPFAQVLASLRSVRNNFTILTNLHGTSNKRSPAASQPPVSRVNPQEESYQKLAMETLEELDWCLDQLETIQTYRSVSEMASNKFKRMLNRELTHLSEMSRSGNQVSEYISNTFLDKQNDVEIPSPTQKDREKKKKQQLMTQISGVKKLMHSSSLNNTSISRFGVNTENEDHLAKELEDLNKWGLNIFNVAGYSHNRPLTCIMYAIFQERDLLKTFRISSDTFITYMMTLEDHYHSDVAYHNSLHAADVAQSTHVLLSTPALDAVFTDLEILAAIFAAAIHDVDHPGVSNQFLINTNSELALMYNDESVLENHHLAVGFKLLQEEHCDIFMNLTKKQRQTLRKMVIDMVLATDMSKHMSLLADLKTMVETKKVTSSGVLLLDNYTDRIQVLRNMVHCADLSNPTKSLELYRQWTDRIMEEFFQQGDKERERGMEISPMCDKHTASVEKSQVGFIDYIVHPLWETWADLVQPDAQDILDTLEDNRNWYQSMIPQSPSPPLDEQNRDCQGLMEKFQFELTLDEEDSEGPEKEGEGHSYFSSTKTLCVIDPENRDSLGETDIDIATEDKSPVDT
Summary of the method: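 Cell-based read-out of cAMP via a modified cyclic nucleotide-gated channel and membrane potential dye (535/590 nm) in HEK293 cells expressing PDE4 endogenously. Compounds tested up to 22.9 uM final; 100 uM RO 20-1724 reference.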

[3] = target: Cytochrome P450 2C9 (Homo sapiens) (UniProt P11712); experiment: qHTS Assay for Inhibitors and Substrates of Cytochrome P450 2C9 (AID 883); further: potency means the concentration at half of the fitted maximal effect; nearly all actives have a fitted effect of over 60% in size
Chain of Cytochrome P450 2C9 (Homo sapiens) (P11712 whole entry, looked up): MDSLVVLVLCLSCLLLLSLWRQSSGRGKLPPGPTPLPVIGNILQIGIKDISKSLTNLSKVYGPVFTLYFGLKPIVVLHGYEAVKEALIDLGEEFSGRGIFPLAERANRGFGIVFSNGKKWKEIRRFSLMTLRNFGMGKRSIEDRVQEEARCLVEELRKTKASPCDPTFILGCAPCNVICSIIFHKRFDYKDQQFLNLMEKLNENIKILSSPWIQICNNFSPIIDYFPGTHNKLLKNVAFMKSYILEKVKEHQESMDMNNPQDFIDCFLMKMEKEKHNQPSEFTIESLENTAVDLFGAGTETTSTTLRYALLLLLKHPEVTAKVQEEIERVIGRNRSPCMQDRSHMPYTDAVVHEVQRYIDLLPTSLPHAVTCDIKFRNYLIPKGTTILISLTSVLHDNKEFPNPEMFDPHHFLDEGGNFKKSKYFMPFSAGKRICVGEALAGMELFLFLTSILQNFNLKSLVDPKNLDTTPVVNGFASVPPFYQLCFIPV
Summary of the method: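 10nM CYP2C9 + 100uM Luciferin-H (=KM), 25mM KPO4; cpd 10 min 37C; NADPH regen, 60 min 37C; stop/detect with P450 Glo-Buffer 20 min; luminescence. Norm. to 57uM sulphaphenazole as full inhibition.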

[4] = target: Cytochrome P450 3A4 (Homo sapiens) (UniProt P08684); experiment: qHTS Assay for Inhibitors and Substrates of Cytochrome P450 3A4 (AID 884); further: potency means the concentration at half of the fitted maximal effect; nearly all actives have a fitted effect of over 50% in size
Chain of Cytochrome P450 3A4 (Homo sapiens) (P08684 whole entry, looked up): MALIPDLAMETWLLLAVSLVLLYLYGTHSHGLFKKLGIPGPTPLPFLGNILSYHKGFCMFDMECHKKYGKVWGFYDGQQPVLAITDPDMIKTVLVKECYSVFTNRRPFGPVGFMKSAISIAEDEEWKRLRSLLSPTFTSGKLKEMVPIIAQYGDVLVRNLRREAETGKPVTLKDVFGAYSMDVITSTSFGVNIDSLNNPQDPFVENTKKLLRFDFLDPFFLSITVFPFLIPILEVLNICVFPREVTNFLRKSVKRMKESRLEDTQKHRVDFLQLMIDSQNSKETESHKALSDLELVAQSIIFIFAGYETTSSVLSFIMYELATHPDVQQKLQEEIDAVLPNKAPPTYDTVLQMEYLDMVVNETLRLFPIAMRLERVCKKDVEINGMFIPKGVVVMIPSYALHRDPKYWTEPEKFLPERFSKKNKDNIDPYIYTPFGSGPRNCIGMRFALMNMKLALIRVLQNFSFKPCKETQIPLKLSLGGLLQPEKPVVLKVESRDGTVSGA
Summary of the method: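 20 nM human CYP3A4 with 25 uM Luciferin-PPXE (at KM) in 200 mM KPO4, preincubated 10 min with compound; NADPH regeneration started a 60 min RT reaction. Luciferin detected by luminescence, normalized to 57 uM ketoconazole as full inhibition.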

[5] = target: Cytochrome P450 3A4 (Homo sapiens) (UniProt P08684); experiment: qHTS Assay for Activators of Cytochrome P450 3A4 (AID 885); further: nearly all actives have a fitted effect of over 65% in size
Summary of the method: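 Signal was normalized against complete inhibition by 57 uM ketoconazole. The reaction used 20nM CYP3A4 with 25uM Luciferin-PPXE, 10-min compound preincubation and a 60-min NADPH-supported step at RT.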

[6] = target: Ubiquitin carboxyl-terminal hydrolase 1 (Homo sapiens) (UniProt O94782); experiment: Inhibitors of USP1/UAF1: Pilot qHTS (AID 504865);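 further: rhodamine fluorescence freed from ubiquitin-rhodamine substrate followed over time; top concentration of the series differs between compounds; nearly all actives have a fitted effect of over 35% in size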
Chain of Ubiquitin carboxyl-terminal hydrolase 1 (Homo sapiens) (O94782 whole entry, looked up): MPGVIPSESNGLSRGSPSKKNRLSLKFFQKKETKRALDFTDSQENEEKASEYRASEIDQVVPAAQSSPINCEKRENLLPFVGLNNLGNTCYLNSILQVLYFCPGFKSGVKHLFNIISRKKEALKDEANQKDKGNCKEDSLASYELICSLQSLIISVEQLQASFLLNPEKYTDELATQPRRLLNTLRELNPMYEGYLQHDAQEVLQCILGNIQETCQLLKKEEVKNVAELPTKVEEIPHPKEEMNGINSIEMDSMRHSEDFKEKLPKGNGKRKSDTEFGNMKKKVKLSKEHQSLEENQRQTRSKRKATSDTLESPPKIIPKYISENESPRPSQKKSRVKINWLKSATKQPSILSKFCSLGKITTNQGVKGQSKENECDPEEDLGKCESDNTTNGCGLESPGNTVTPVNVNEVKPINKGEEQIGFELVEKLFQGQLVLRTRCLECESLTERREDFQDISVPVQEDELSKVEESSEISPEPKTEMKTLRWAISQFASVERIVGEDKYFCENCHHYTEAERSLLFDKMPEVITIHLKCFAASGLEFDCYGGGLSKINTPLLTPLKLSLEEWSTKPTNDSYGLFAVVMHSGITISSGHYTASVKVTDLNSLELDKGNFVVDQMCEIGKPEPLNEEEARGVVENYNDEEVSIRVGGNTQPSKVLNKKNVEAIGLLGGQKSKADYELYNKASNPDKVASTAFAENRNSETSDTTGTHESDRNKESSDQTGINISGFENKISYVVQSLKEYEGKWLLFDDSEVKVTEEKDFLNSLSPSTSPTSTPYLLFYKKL
Summary of the method: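 USP1/UAF1 complex (1nM) preincubated with compound 15 min at room temperature, then Ub-Rho substrate (150nM final) added. Fluorescence read kinetically at 480/540 nm, 6 reads every 60 seconds. Buffer: 50mM HEPES pH 7.8, 0.5mM EDTA, 0.1 mg/ml BSA, 1mM TCEP, 0.01% Tween-20.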

[7] = target: Luciferin 4-monooxygenase (Photinus pyralis) (UniProt P08659); experiment: Biochemical firefly luciferase enzyme assay for NPC (AID 624030);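 further: purified P. pyralis luciferase at 10 nM with luciferin and ATP substrate; nearly all actives have a fitted effect of over 70% in size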
Chain of Luciferin 4-monooxygenase (Photinus pyralis) (P08659 whole entry, looked up): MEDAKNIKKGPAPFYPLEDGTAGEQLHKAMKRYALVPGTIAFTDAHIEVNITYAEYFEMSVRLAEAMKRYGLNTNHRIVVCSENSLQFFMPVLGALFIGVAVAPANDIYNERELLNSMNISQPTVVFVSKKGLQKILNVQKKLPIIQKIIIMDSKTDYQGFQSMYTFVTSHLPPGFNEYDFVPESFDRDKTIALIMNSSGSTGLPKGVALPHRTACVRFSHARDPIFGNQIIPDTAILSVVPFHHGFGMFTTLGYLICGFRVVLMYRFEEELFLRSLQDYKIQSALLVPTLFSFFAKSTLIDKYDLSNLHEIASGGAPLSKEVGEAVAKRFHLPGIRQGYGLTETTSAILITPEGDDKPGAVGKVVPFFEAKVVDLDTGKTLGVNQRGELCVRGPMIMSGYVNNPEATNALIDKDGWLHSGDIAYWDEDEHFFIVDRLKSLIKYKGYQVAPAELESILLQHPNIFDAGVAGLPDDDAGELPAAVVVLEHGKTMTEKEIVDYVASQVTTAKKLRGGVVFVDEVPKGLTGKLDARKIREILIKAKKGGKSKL
Summary of the method: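 Purified P. pyralis luciferase at 10 nM in 50 mM Tris Acetate (final), luminescence read within 5 minutes of enzyme addition to compounds. Activity normalised to PTC124 versus DMSO; concentration-response curves classed by r2, magnitude and activity.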

[8] = S16 Schwann cell viability assay (CellTiter-Glo assay) (AID 624031);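 further: native untransfected S16 rat Schwann cells; cellular ATP luminescence as a viability measure; nearly all actives have a fitted effect of over 70% in size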
Summary of the method: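 Parental S16 cells, 24 h compound, 37 °C. ATP-luminescence viability; DMSO = 0% activity, empty wells as reference; curves classified by fit quality and efficacy.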

[9] = S16 Schwann cell PMP22 intronic element firefly luciferase assay (AID 624032); further: nearly all actives have a fitted effect of over 30% in size
Summary of the method: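 Rat S16 Schwann cells stably carrying firefly luciferase driven by a PMP22 intronic element, in 10% FBS, treated 24 h at 37 C. ONE-Glo luminescence normalized to PTC124 control and DMSO (0%); curves classed by r2, magnitude and activity.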

3D7 = experiment: qHTS profiling for inhibitors of Plasmodium falciparum proliferation (AID 504749); further: nearly all actives have a fitted effect of over 60% in size; further: potency means the concentration at half of the fitted maximal effect; conditions: P. falciparum in erythrocytes, SYBR Green DNA, 72 h; series mostly up to 28.7 µM
Summary of the method: (§1)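 Readout was DNA-dye fluorescence from lysed cultures, ex 485/em 535 nm. Parasitized red cells had grown 72 h with compound; data scaled between 0.29 uM artemisinin and DMSO wells and corrected using vehicle-only plates.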

7G8 = experiment: as above; conditions: P. falciparum in erythrocytes, SYBR Green DNA, 72 h; series mostly up to 28.7 µM
Summary of the method: as §1

AS120 = experiment: as above; conditions: P. falciparum in erythrocytes, SYBR Green DNA, 72 h; series mostly up to 28.7 µM
Summary of the method: as §1

ATS189 = experiment: as above; conditions: P. falciparum in erythrocytes, SYBR Green DNA, 72 h; series mostly up to 28.7 µM
Summary of the method: as §1

ATS95 = experiment: as above; conditions: P. falciparum in erythrocytes, SYBR Green DNA, 72 h; series mostly up to 28.7 µM
Summary of the method: as §1

CP192 = experiment: as above; conditions: P. falciparum in erythrocytes, SYBR Green DNA, 72 h; series mostly up to 28.7 µM
Summary of the method: as §1

CP194 = experiment: as above; conditions: P. falciparum in erythrocytes, SYBR Green DNA, 72 h; series mostly up to 28.7 µM
Summary of the method: as §1

CP201 = experiment: as above; conditions: P. falciparum in erythrocytes, SYBR Green DNA, 72 h; series mostly up to 28.7 µM
Summary of the method: as §1

CP203 = experiment: as above; conditions: P. falciparum in erythrocytes, SYBR Green DNA, 72 h; series mostly up to 28.7 µM
Summary of the method: as §1

CP211 = experiment: as above; conditions: P. falciparum in erythrocytes, SYBR Green DNA, 72 h; series mostly up to 28.7 µM
Summary of the method: as §1

CP237 = experiment: as above; conditions: P. falciparum in erythrocytes, SYBR Green DNA, 72 h; series mostly up to 28.7 µM
Summary of the method: as §1

CP238 = experiment: as above; conditions: P. falciparum in erythrocytes, SYBR Green DNA, 72 h; series mostly up to 28.7 µM
Summary of the method: as §1

CP260 = experiment: as above; conditions: P. falciparum in erythrocytes, SYBR Green DNA, 72 h; series mostly up to 28.7 µM
Summary of the method: as §1

CP262 = experiment: as above; conditions: P. falciparum in erythrocytes, SYBR Green DNA, 72 h; series mostly up to 28.7 µM
Summary of the method: as §1

CP266 = experiment: as above; conditions: P. falciparum in erythrocytes, SYBR Green DNA, 72 h; series mostly up to 28.7 µM
Summary of the method: as §1

CP268 = experiment: as above; conditions: P. falciparum in erythrocytes, SYBR Green DNA, 72 h; series mostly up to 28.7 µM
Summary of the method: as §1

CP291 = experiment: as above; conditions: P. falciparum in erythrocytes, SYBR Green DNA, 72 h; series mostly up to 28.7 µM
Summary of the method: as §1

CP305 = experiment: as above; conditions: P. falciparum in erythrocytes, SYBR Green DNA, 72 h; series mostly up to 28.7 µM
Summary of the method: as §1

CP315 = experiment: as above; conditions: P. falciparum in erythrocytes, SYBR Green DNA, 72 h; series mostly up to 28.7 µM
Summary of the method: as §1

CP325 = experiment: as above; conditions: P. falciparum in erythrocytes, SYBR Green DNA, 72 h; series mostly up to 28.7 µM
Summary of the method: as §1

DIV14 = experiment: as above; conditions: P. falciparum in erythrocytes, SYBR Green DNA, 72 h; series mostly up to 28.7 µM
Summary of the method: as §1

DIV30 = experiment: as above; conditions: P. falciparum in erythrocytes, SYBR Green DNA, 72 h; series mostly up to 28.7 µM
Summary of the method: as §1

Dd2 = experiment: as above; conditions: P. falciparum in erythrocytes, SYBR Green DNA, 72 h; series mostly up to 28.7 µM
Summary of the method: as §1

FAB9 = experiment: as above; conditions: P. falciparum in erythrocytes, SYBR Green DNA, 72 h; series mostly up to 28.7 µM
Summary of the method: as §1

HB3 = experiment: as above; conditions: P. falciparum in erythrocytes, SYBR Green DNA, 72 h; series mostly up to 28.7 µM
Summary of the method: as §1

JCK = experiment: as above; conditions: P. falciparum in erythrocytes, SYBR Green DNA, 72 h; series mostly up to 28.7 µM
Summary of the method: as §1

PAD = experiment: as above; conditions: P. falciparum in erythrocytes, SYBR Green DNA, 72 h; series mostly up to 28.7 µM
Summary of the method: as §1

PC15 = experiment: as above; conditions: P. falciparum in erythrocytes, SYBR Green DNA, 72 h; series mostly up to 28.7 µM
Summary of the method: as §1

PC49 = experiment: as above; conditions: P. falciparum in erythrocytes, SYBR Green DNA, 72 h; series mostly up to 28.7 µM
Summary of the method: as §1

SC27B = experiment: as above; conditions: P. falciparum in erythrocytes, SYBR Green DNA, 72 h; series mostly up to 28.7 µM
Summary of the method: as §1

TAB113 = experiment: as above; conditions: P. falciparum in erythrocytes, SYBR Green DNA, 72 h; series mostly up to 28.7 µM
Summary of the method: as §1

W2 = experiment: as above; conditions: P. falciparum in erythrocytes, SYBR Green DNA, 72 h; series mostly up to 28.7 µM
Summary of the method: as §1

[10] = target: Cytochrome P450 2C19 (Homo sapiens) (UniProt P33261); experiment: qHTS Assay for Inhibitors and Substrates of Cytochrome P450 2C19 (AID 899); further: potency means the concentration at half of the fitted maximal effect; nearly all actives have a fitted effect of over 60% in size
Chain of Cytochrome P450 2C19 (Homo sapiens) (P33261 whole entry, looked up): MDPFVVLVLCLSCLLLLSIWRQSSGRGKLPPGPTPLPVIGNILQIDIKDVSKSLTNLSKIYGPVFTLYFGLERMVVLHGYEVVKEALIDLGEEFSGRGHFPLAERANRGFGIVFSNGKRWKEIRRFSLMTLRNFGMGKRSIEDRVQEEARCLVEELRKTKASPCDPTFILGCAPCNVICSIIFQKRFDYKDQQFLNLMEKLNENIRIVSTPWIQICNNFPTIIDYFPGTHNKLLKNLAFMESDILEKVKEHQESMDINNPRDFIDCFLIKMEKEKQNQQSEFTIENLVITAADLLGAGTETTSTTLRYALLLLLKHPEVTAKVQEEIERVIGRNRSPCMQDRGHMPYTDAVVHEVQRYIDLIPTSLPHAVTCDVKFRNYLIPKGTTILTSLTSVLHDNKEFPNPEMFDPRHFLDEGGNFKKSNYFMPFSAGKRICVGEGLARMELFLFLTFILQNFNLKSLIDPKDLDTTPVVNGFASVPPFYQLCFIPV
Summary of the method: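 Luminescent read-out of luciferin formed from Luciferin-H EGE (10uM, equal to KM). Enzyme 5nM in 50mM KPO4; compound added, 10 min at 37C, then NADPH regenerating system for 60 min at 37C. Full inhibition defined by 57uM ketoconazole.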

Measured: Potency

O=C(NCCF)[C@H]1C[C@@H]1[C@H](NP(=O)(c1ccccc1)c1ccccc1)c1ccccc1
inactive: [1] | [2]

CCC/C=C(\CCC)C(NC(=O)c1cccs1)c1ccc(C(=O)OC)cc1 (configuration not stated)
inactive: [1] | [5]
active: [3] 2 µM | [4] 1.26 µM

C#CCCCC(=S)Nc1ccccc1
inactive: [1] | [2] | [5]

CCCC[C@@H]1C[C@H]1C(NC(=O)c1ccco1)c1ccc(-c2ccccc2)cc1 (some centres not stated)
inactive: [1] | [5]
active: [3] 3.16 µM

C[C@@]1(C(NC(=O)Cc2ccc(C(F)(F)F)cc2)c2ccc(-c3ccccc3)cc2)C[C@H]1C1CCCCC1 (some centres not stated)
inactive: [1] | [2]

CCC(=O)OC1C(N(C)C)CC(C)O[C@H]1O[C@H]1[C@H](C)[C@@H](O[C@H]2CC(OC)[C@@H](O)C(C)O2)[C@H](C)C(=O)O[C@@H](CC)[C@](C)(O)[C@@H](O)[C@H](C)C(=O)[C@@H](C)C[C@]1(C)O (some centres not stated)
active: Dd2 12.6 µM | W2 6.75 µM
not listed: [1] | [2] | [3] | [4] | [5] | [10]
inactive: all other assays above

COC(=O)[C@@H]1C[C@H]1[C@@H](NC(=O)c1cc(C)on1)c1ccccc1
inactive: [1] | [2] | [5]

COC(=O)[C@H](C)[C@@H]1C[C@@]1(C)[C@@H](NC(=O)OCc1ccccc1)c1ccccc1
inactive: [1] | [5]
active: [3] 5.01 µM | [10] 0.316 µM
